Measured values: PubChem BioAssay AID1259421 (Broad Institute, 2018)
Several values for one entry are separate records, joined by “and”; a condition that tells them apart may be missing. Equal values may be shown once. Out of some 6,400 compounds screened, about 610 (9.5%) were called active. Cut-off read from the data, not from the text of the source: active = activity change below about -70%; inconclusive = no clear call, values can overlap the other calls; inactive = above that. The full list was thinned out, with actives kept by preference. A structure can be active in one record and inactive in another.

Assay: Toxoplasma gondii ME49Luc growth in HeLa cells, luciferase, no IFN-y, primary screen (AID 1259421)
Conditions: T. gondii ME49Luc in HeLa, 72 h, stronger effect = lower value, concentration not given here

Row | SMILES | activity change, negative = inhibition
1 | Oc1ccc2c3c1OC1c4[nH]c5ccccc5c4CC4(O)C(C2)N(CC2CC2)CCC314 (stereo not given) | 6.33% (inactive)
2 | CC(=O)[O][Hg][c]1ccccc1 | -50.7% (inactive)
3 | c1ccc(C2CNCc3ccccc32)cc1 (stereo not given) | 5.48% (inactive)
4 | Cc1cc(OC(=O)N2CCCCC2)c(C(C)C)cc1[N+](C)(C)C | -5.32% (inactive)
5 | CCOC(=O)c1ncc2[nH]c3ccc(OCc4ccccc4)cc3c2c1COC | -0.724% (inactive) and 16.8% (inactive)
6 | N#CC(O[C@@H]1O[C@H](CO[C@@H]2O[C@H](CO)[C@@H](O)[C@H](O)[C@H]2O)[C@@H](O)[C@H](O)[C@H]1O)c1ccccc1 (stereo not given in full) | 19% (inactive)
7 | CCC(Oc1ccc(Cl)cc1)C(=O)OC1CC2CCC(C1)N2C (stereo not given) | -2.85% (inactive) and -12.4% (inactive)
8 | C(=C\c1ccccc1)/CN1CCN(CCOC(c2ccccc2)c2ccccc2)CC1 | -4.36% (inactive) and -26.8% (inactive) and -5.08% (inactive)
9 | CCCC1CC2=CC(=O)CCC2(C)C2CCC3(C)C(CCC3(O)CCC(=O)O)C12 (stereo not given) | 13% (inactive)
10 | C=CCN1CCC23c4c5ccc(O)c4OC2/C(=N\NC(=O)c2ccccc2)CCC3(O)C1C5 (stereo not given) | 25.6% (inactive)
11 | C[C@]12CCC(=O)C=C1CCC1C2CC[C@@]2(C)C1CC[C@@H]2O (stereo not given in full) | -78.3% (active) and -86.2% (active)
12 | O=C1NC(=S)NC(=O)C1C(=O)Nc1ccccc1 | 57.2% (inactive)
13 | Oc1ccc2c3c1O[C@H]1c4oc5ccccc5c4C[C@@]4(O)C(C2)N(CC2CC2)CC[C@]314 | -2.8% (inactive)
14 | COc1ccc(OC)c(C(O)C(C)NC(C)(C)C)c1 (stereo not given) | 12% (inactive)
15 | FC(F)(F)c1cccc(C2=CCN(CCc3ccc4ccccc4c3)CC2)c1 | 10.1% (inactive) and 11.9% (inactive)
16 | Oc1ccc2c3c1O[C@H]1c4[nH]c5ccccc5c4C[C@@]4(O)C(C2)N(CC2CC2)CC[C@]314 | 10.7% (inactive)
17 | CC1(C)C2CC(=O)[C@]3(C)C(CC[C@@]4(C)[C@H](c5ccoc5)OC(=O)C5OC543)[C@@]2(C)[C@@H](O)C[C@H]1O (stereo not given in full) | 1.93% (inactive)
18 | CC(N)Cn1ccc2cc(F)c(Cl)cc21 (stereo not given) | 4.63% (inactive)
19 | CN1CCc2cc(Cl)c(O)cc2[C@H]2c3ccccc3CC[C@@H]21 | -4.73% (inactive)
20 | CC(C)(C)[C@]1(O)C[C@@H]2OC(=O)C[C@@]23C(=O)O[C@@H]2OC(=O)[C@H](O)C213 (stereo not given in full) | 7.37% (inactive)

Row | SMILES | activity change, negative = inhibition
21 | C[C@]12CCC3C(CC[C@]4(O)C[C@@H](O)CC[C@]34C=O)[C@@]1(O)CCC2C1=CC(=O)OC1 (stereo not given in full) | -72.5% (active) and -88.8% (active)
22 | C#CC1(O)CCC2C3CCC4=CC(=O)CCC4(C)C3CCC21C (stereo not given) | -6.31% (inactive) and -17.5% (inactive)
23 | O=c1cccc2n1C[C@H]1CNCC2C1 | 4.99% (inactive)
24 | CCCCCCCCCCCCC/C=C/[C@@H](O)[C@@H](N)COP(=O)(O)OCC[N+](C)(C)C | -1.29% (inactive)
25 | O=Cc1cn(Cc2ccc(Cl)cc2)c2ccccc12 | 3.18% (inactive)
26 | C[C@]12CC[C@H](O)C[C@H]1CC[C@@H]1[C@@H]2CC[C@]2(C)[C@@](O)(c3ccoc3)CC[C@]12O | 2.9% (inactive)
27 | CCN(CC)CCOC1CCC2(C)C(=CCC3C4CCC(=O)C4(C)CCC32)C1 (stereo not given) | -5.47% (inactive)
28 | C[C@]12CC[C@H](O)C[C@H]1CC[C@@H]1[C@@H]2C[C@@H](O)[C@]2(C)[C@@H](C3=CC(=O)OC3)CC[C@]12O | -93.5% (active)
29 | c1ccc(CCCN2CCN(CCOC(c3ccccc3)c3ccccc3)CC2)cc1 | -51.1% (inactive) and -1.58% (inactive)
30 | COc1ccc(C[C@H]2NC[C@H](O)[C@H]2OC(C)=O)cc1 | -80.3% (active) and -86.5% (active)
31 | O=C1/C(=C/c2ccccc2)C[C@@]2(O)C3Cc4ccc(O)c5c4[C@@]2(CCN3CC2CC2)[C@H]1O5 | 1.86% (inactive)
32 | CC[C@H]1CN2CCC1C[C@@H]2[C@H](O)c1ccnc2ccc(OC)cc12 (stereo not given in full) | 19.4% (inactive)
33 | Cc1ccc2c(c1)C1(CCN(CCc3nc(-c4ccccc4)oc3C)CC1)OC(=O)N2 | 0.534% (inactive) and -16.6% (inactive)
34 | COC(=O)CN1CN(c2ccccc2)C2(CCN(Cc3ccc4ccccc4c3)CC2)C1=O | 13.3% (inactive)
35 | CO[C@H]1CCC(O[C@H]2CC([C@]3(C)CC[C@]4(C[C@H](O)[C@@H](C)[C@@H]([C@@H](C)/C=C(\C)C(=O)[C@H](C)C[C@H](C)C(=O)O)O4)O3)O[C@]3(O[C@@H](C4O[C@@](O)(CO)[C@H](C)C[C@@H]4C)C[C@@H]3C)[C@@H]2C)O[C@@H]1C (stereo not given in full) | -83.8% (active)
36 | CC(=O)[C@H]1CC[C@H]2[C@@H]3CC[C@H]4C[C@H](O)CC[C@]4(C)[C@H]3C(=O)C[C@]12C | 12.1% (inactive)
37 | C#C[C@]1(O)C=C[C@H]2[C@@H]3CCC4=CC(=O)CC[C@@H]4[C@H]3CC[C@@]21CC | -40.4% (inactive)
38 | CC[C@H]1CN2CCC1C[C@@H]2[C@@H](O)c1ccnc2ccc(OC)cc12 (stereo not given in full) | 14.8% (inactive) and 8.86% (inactive)
39 | NC(=O)C[S@@](=O)C(c1ccccc1)c1ccccc1 | 3.02% (inactive)
40 | c1ccc2c(c1)[I+]c1ccccc1-2 | -67.1% (inactive) and -88.6% (active)
